About 83,000 compounds went through this panel and 20% of them were active in at least one assay; those are over-represented in the sample as a whole.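 Cells were grown in 96-well plates and exposed to the test compound at a single concentration for 48 hours; results are reported as percent growth, with values below 10 considered active.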 Values without a mark were called inactive. Active and inactive are the calls of the source.

Our source for the growth values is PubChem BioAssay (NCI).

Among the test systems are NCI-H23 lung; NCI-H226 lung; NCI-H322M lung; HOP-62 NSCLC; NCI-H460 lung; HOP-92 NSCLC; NCI-H522 lung; A549/ATCC NSCLC; 786-0 renal; COLO 205 colon; DU-145 prostate; K-562 leukemia; MALME-3M melanoma; MDA-MB-231 breast; RXF 393 renal; SF-268 CNS; SF-295 CNS; SF-539 CNS; UACC-257 melanoma; M14 melanoma.
Test in all cases: NCI-60 one-dose screen, 48 h (100 = growth as untreated, 0 = no growth, -100 = all killed)
Common to all, as to conditions: 10 µM unless noted

With `CC(C)CNCC(=O)Nc1ccc(Cc2ccc(NC(=O)CNCC(C)C)cc2)cc1`, the growth in the experiment with NCI-H23 lung is 84%; in the experiment on NCI-H226 lung, 68.6%; with NCI-H322M lung, 78.2%; in the experiment on HOP-62 NSCLC, 59.1%; with NCI-H460 lung it was 43.1%; in the experiment with HOP-92 NSCLC, 38.4%. Moreover, the growth in the experiment with NCI-H522 lung is 48.3%; in the experiment on A549/ATCC NSCLC, 65%; in the experiment with 786-0 renal, 42.8%; with COLO 205 colon, 53.8%; in the experiment with DU-145 prostate it was 58.3%; with K-562 leukemia, -27.7% (active). The growth was -23% (active) in the experiment with MALME-3M melanoma; -0.499% (active) in the experiment with MDA-MB-231 breast; 46.7% with RXF 393 renal; 59.7% in the experiment with SF-268 CNS; 78.5% in the experiment with SF-295 CNS; 77.8% with SF-539 CNS. The growth in the experiment with UACC-257 melanoma is 62.6%; in the experiment on M14 melanoma, 38.6%.
On to `COc1cc(-c2nc3ccccc3s2)ccc1OCc1nc2n(n1)S(=O)(=O)c1ccccc1N2C`, for which the growth with NCI-H23 lung is 92.7%; in the experiment on NCI-H226 lung, 101%; in the experiment with NCI-H322M lung, 68.9%; in the experiment with HOP-62 NSCLC, 46.1%; in the experiment with NCI-H460 lung, 101%; in the experiment on HOP-92 NSCLC it was 1.17% (active). The growth is 60.7% in the experiment on NCI-H522 lung; 91.1% in the experiment on A549/ATCC NSCLC; 62.1% with 786-0 renal; 102% in the experiment on COLO 205 colon; 87.7% in the experiment on DU-145 prostate; 71.1% in the experiment with K-562 leukemia. Further, the growth in the experiment on MALME-3M melanoma is 39.4%; with MDA-MB-231 breast, 84.6%; in the experiment with RXF 393 renal it was 58.3%; in the experiment on SF-268 CNS, 94.4%; in the experiment with SF-295 CNS, 61.3%; in the experiment with SF-539 CNS, 52.4%. For the same compound, the growth was 104% in the experiment with UACC-257 melanoma and 76.8% in the experiment on M14 melanoma.
Take `CC1(C)N=C(N)N=C(N)N1c1ccc(F)c(C(F)(F)F)c1`: the growth was 29.4% in the experiment with NCI-H23 lung; 54.1% in the experiment on NCI-H226 lung; 51.9% in the experiment on NCI-H322M lung; 21.7% in the experiment with HOP-62 NSCLC; 21.6% in the experiment with NCI-H460 lung; 45.4% in the experiment on HOP-92 NSCLC. The growth in the experiment on NCI-H522 lung is -8.07% (active); in the experiment with A549/ATCC NSCLC, 9.86% (active); with 786-0 renal it was -4.42% (active); in the experiment with COLO 205 colon it was 79.8%; in the experiment on DU-145 prostate it was 38.5%; in the experiment on K-562 leukemia, 16.9%. Besides, the growth with MALME-3M melanoma is 74.1%; in the experiment on MDA-MB-231 breast, 73.5%; in the experiment with SF-268 CNS, 23.2%; in the experiment on SF-295 CNS, 19.5%; with SF-539 CNS, 23.2%; with UACC-257 melanoma, 25.2%. In addition, in the experiment with M14 melanoma, the growth is 24%.
As to `O=C(Nc1ccc(-n2ccc3c(NC(=O)c4ccccc4)nccc32)cc1)c1ccc(Cl)c(C(F)(F)F)c1`, the growth with NCI-H23 lung is 64%; in the experiment on NCI-H226 lung it was 69.9%; in the experiment with NCI-H322M lung, 66.1%; in the experiment on HOP-62 NSCLC it was 53.9%; in the experiment with NCI-H460 lung, -67% (active); in the experiment on HOP-92 NSCLC, 46.5%. Also, the growth was -0.6% (active) in the experiment with NCI-H522 lung; -29.9% (active) in the experiment on A549/ATCC NSCLC; 22.9% with 786-0 renal; 37.2% in the experiment on COLO 205 colon; 23.6% in the experiment on DU-145 prostate; -31.6% (active) with K-562 leukemia. The growth was 57.9% in the experiment with MALME-3M melanoma; 55.8% in the experiment on MDA-MB-231 breast; 18.4% with RXF 393 renal; 28.7% with SF-268 CNS; 25.3% in the experiment on SF-295 CNS; 24.1% in the experiment on SF-539 CNS. Further, the results for the growth with UACC-257 melanoma and in the experiment with M14 melanoma were 58.8% and 31.5%, respectively.
Take `Cc1cc(NC(=O)c2cccc(C(F)(F)F)c2)ccc1-n1ccc2c(NC(=O)c3ccccc3)nccc21`: the growth is 94.6% with NCI-H23 lung; 112% with NCI-H226 lung; 77.4% with NCI-H322M lung; 87.4% in the experiment with HOP-62 NSCLC; 116% in the experiment on NCI-H460 lung; 123% with HOP-92 NSCLC. Also, the growth with NCI-H522 lung is 85.6%; with A549/ATCC NSCLC, 86.8%; in the experiment with 786-0 renal, 102%; with COLO 205 colon, 113%; with DU-145 prostate, 112%; in the experiment with K-562 leukemia, 91.2%. Besides, the growth with MALME-3M melanoma is 99.7%; in the experiment on MDA-MB-231 breast, 94.9%; in the experiment on RXF 393 renal, 118%; in the experiment with SF-268 CNS it was 103%; in the experiment with SF-295 CNS it was 102%; in the experiment with SF-539 CNS, 95.9%. Also, the growth with UACC-257 melanoma was 101%; in the experiment on M14 melanoma, 96.8%.
On to `O=C(NNC(=O)c1ccc([N+](=O)[O-])cc1)c1ccc([N+](=O)[O-])cc1`, for which the growth in the experiment on NCI-H23 lung is 94.8%; with NCI-H226 lung it was 99.3%; with NCI-H322M lung it was 120%; in the experiment with HOP-62 NSCLC, 90.8%; in the experiment with NCI-H460 lung, 105%; in the experiment with HOP-92 NSCLC, 106%. Also, the growth in the experiment with NCI-H522 lung is 84%; with A549/ATCC NSCLC it was 99.3%; with 786-0 renal it was 95%; in the experiment on COLO 205 colon, 115%; in the experiment on DU-145 prostate it was 113%; in the experiment on K-562 leukemia it was 93.6%. The growth in the experiment with MALME-3M melanoma is 112%; in the experiment on MDA-MB-231 breast, 117%; in the experiment on RXF 393 renal it was 111%; with SF-268 CNS, 101%; in the experiment with SF-295 CNS it was 94.2%; with SF-539 CNS, 91.4%. The growth in the experiment with UACC-257 melanoma was 111%; with M14 melanoma, 95.4%.
Turning to `CCC(C)Nc1ccc(N)cc1` (stereo not drawn), the growth in the experiment with NCI-H23 lung was 5.04% (active); with NCI-H226 lung, 42.5%; with NCI-H322M lung, 53.3%; in the experiment with HOP-62 NSCLC it was 11.6%; in the experiment on NCI-H460 lung, 9.41% (active); in the experiment with HOP-92 NSCLC, -24.5% (active). Besides, the growth in the experiment on NCI-H522 lung was -25.2% (active); in the experiment on A549/ATCC NSCLC, 11.8%; in the experiment with 786-0 renal, -35.8% (active); in the experiment on COLO 205 colon it was -57.2% (active); with DU-145 prostate, 32.1%; in the experiment with K-562 leukemia, 3.79% (active). The growth in the experiment on MALME-3M melanoma is -15.6% (active); in the experiment on MDA-MB-231 breast, 4.8% (active); with SF-268 CNS it was 47%; with SF-295 CNS it was 11.4%; with SF-539 CNS it was 47.5%; in the experiment on UACC-257 melanoma, -43.1% (active). Also, in the experiment with M14 melanoma, the growth is 31.9%.
On to `Cc1cc[n+](CCCC[n+]2ccc(C)cc2)cc1`, for which the growth in the experiment on NCI-H23 lung was 96%; in the experiment on NCI-H226 lung, 99%; with NCI-H322M lung it was 97.1%; in the experiment on HOP-62 NSCLC, 108%; with NCI-H460 lung it was 108%; in the experiment with HOP-92 NSCLC it was 74.3%. Besides, the growth is 120% with NCI-H522 lung; 104% in the experiment with A549/ATCC NSCLC; 95.8% with 786-0 renal; 110% in the experiment with COLO 205 colon; 101% in the experiment on DU-145 prostate; 109% in the experiment on K-562 leukemia. In addition, the growth in the experiment on MALME-3M melanoma is 97.6%; in the experiment on MDA-MB-231 breast, 105%; in the experiment with RXF 393 renal it was 106%; in the experiment on SF-268 CNS it was 102%; with SF-295 CNS, 103%; in the experiment with SF-539 CNS, 102%. Also, the growth with UACC-257 melanoma is 111%; in the experiment with M14 melanoma it was 95.4%.
